In the library only some 1.7% were active in any assay of this set; here they are far more common.
TRHR enhancer – allosteric enhancers of human TRH receptor | P34981 | 360,000 tested, 0.66% active | TRHR cells, fluo-8 calcium fluorescence, EC20 TRH enhancement | enhancement, % at 2 µM; in the data active means enhancement above about 30%; further: 0% is about no effect
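Enhancer read-out: after compound pinning and an initial kinetic agonist-mode read, an EC20 of TRH (10 nM final) was injected and fluo-8 calcium signal (Ex 480/Em 530) followed at 1 s/cycle for 100 cycles in TRHR-expressing cells.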
TRPML1 agonist – human mucolipin-1 channel agonism | Q9GZU1 | TRPML1-expressing cells, Ca2+ dye fluorescence, FDSS | activation, % (concentration not given with the values) | 410,000 tested, 0.12% active | AID 624414; in the data active means activation above about 50%; inconclusive means mostly about 30% to 49%; further: 0% is about no effect
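TRPML1-DL cells, Tet-induced overnight (~16 h, 37 degrees C), loaded 45-90 min at room temperature with Ca8 no-wash calcium dye plus quencher. FDSS fluorescence: 10 s baseline, compound pin-transfer, 110 s agonist read, then EC80 54-4 (4uM final) and 110 s antagonist read.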
TRPML1 inh – inhibitors of human TRPML1 channel | TRPML1-inducible cells, Ca2+ dye fluorescence, FDSS; hits give low values; inhibition of EC80 agonist-evoked calcium signal | Q9GZU1 | activity change, negative = inhibition, % (test concentration not listed) | 390,000 tested, 0.02% active | AID 624415; in the data active means activity change below about -50%; inconclusive means between about -30% and that limit;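 further: stimulus is agonist 54-4 at its EC80 concentration; on the % scale 0 is the no-effect control and ±100 the full control effect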
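TRPML1-DL cells, Tet-induced overnight (~16 h, 37 °C) at 1,500 cells/well, were loaded with Ca8 no-wash dye plus quencher for 45-90 min at room temperature. Compounds were pinned during FDSS kinetic reading; agonist 54-4 at EC80 (4 uM final) then added.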
TRHR agonist – TRH receptor (human) agonism; AID 493084; TRHR cells, calcium flux fluo-8, FDSS agonist mode; 360,000 tested, 0.18% active; activation, % at 2 µM; in the data active means activation above about 30%; further: 0% is about no effect
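Steps: seed TRHR cells overnight; add fluo-8 no-wash Ca dye, RT 30 min–1.5 h; record 10 s baseline; pin-transfer compounds; monitor fluorescence 1 cycle/s for the agonist window. Calcium increases flag candidate agonists.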
hERG WT inh – blocks the wildtype human KCNH2 potassium channel; activity change, % at 1.84 µM; 340,000 tested, 0.37% active; U2OS, BacMam KCNH2, thallium flux FluxOr; hits give low values;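 active means maximum activity change below -70%; inconclusive means maximum activity change between -70% and -50%; inactive means maximum activity change above -50%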; further: on the % scale 0 is the no-effect control and ±100 the full control effect
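U2OS cells transduced with wild-type KCNH2 virus are loaded with FluxOr dye for 45 min, and thallium flux is measured in kinetic reads before and after stimulation buffer. Rate constants are normalized to DMSO controls.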
KCNH2 3.1 block – inhibitors of human KCNH2 3.1 potassium channel isoform. U2OS KCNH2 3.1, thallium flux FluxOr; hits give low values. activity change, % (tested at about 1.8 µM). 340,000 tested, 0.95% active. AID 720553;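 active means maximum activity change below -70%; inconclusive means maximum activity change from -70% to -50%; inactive means maximum activity change above -50%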;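 further: thallium influx rate constant from kinetic fluorescence after stimulation buffer; on the % scale 0 is the no-effect control and ±100 the full control effect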
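Steps: virus added to U2OS suspension (4 h, RT, dark); medium with 10% FBS added, cells plated, 37 C overnight; FluxOr/Red40 loading buffer 45 min RT; stimulation buffer, 2 min kinetic read; rate constant normalized.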
Numbers without * were called inactive; ? = inconclusive; . = no result given; ! = not active in a repeat.

SMILES | TRHR enhancer | TRPML1 agonist | TRPML1 inh | TRHR agonist | hERG WT inh | KCNH2 3.1 block
O=C(NCCN1CCCCC1)Nc1ccc(F)cc1F | 37* | 0 | -4 | 0 | 13 | 21
COc1ccc(F)c(Cn2cnc3c(cnn3C(C)(C)C)c2=O)c1Cl | . | 2 | -28 | . | . | .
Cc1ccc(S(=O)(=O)N2CCN(C(=O)C3COc4ccccc4O3)CC2)cc1C (centres undefined) | 27 | 3 | -7 | 2 | -20 | 8
CCN1C(=O)[C@H]2[C@@H](c3ccc(Cl)cc3)N3C(=O)CN(CCOC)C(=O)[C@@]3(C)[C@H]2C1=O | 1 | 0 | -3 | 0 | 0 | 16
CCOC(=O)Nc1ccc2c(C)cc(=O)oc2c1 | 6 | 2 | 15 | 1 | -12 | 13
O=C1c2ccccc2C(=O)N1CSc1nnc(Nc2ccccc2)s1 | -4 | -1 | 6 | 0 | -1 | -105*
COc1cc2nc(CCNCc3ccccc3)nc(NC3CCN(C)CC3)c2cc1OC | . | 0 | . | . | . | .
COCCOCC(=O)Nc1ccc(S(=O)(=O)Nc2cc(C)nc(C)n2)cc1 | -1 | 0 | -1 | 0 | -108* | 12
CC(C)(C)c1ccc(OCc2ccc(C(=O)Nc3cccnc3)o2)cc1 | 38* | 1 | 5 | -1 | -5 | -7
Cn1c(CCC(=O)Nc2cc(S(C)(=O)=O)ccc2Cl)nc2cc(S(=O)(=O)N3CCOCC3)ccc21 | -2 | 0 | -3 | -1 | -8 | 6
COc1cccc(O)c1CN1CCC(C(=O)Nc2ccc(-c3cccc(C)c3)cc2)CC1 | 4 | 0 | 20 | 1 | -42 | -99*
CN1CCc2c(c3ccccc3n2Cc2ccccc2)C1 | 0 | 1 | 14 | 0 | 1 | -77*!
O=C(Nc1ccc(O)cc1C(=O)O)c1ccc2c(c1)C(=O)N(Cc1ccco1)C2=O | 2 | 2 | -6 | -1 | 5 | 7
CC(C)(C)CN1CCNC(=O)C1CC(=O)NCCc1cnn(-c2ccccc2)c1 (centres undefined) | 2 | 0 | -9 | 0 | -3 | -17
CC(=O)Nc1cccc(C(=O)NCc2ccc3c(c2)CCN3C(C)=O)c1 | -1 | 1 | 22 | 1 | . | .
O=C(NCCNC(=O)c1ccc(Br)o1)c1ccc(Br)o1 | 38* | -1 | 14 | 3 | -14 | 6
COc1ccc(CCNC(=O)C2CCN(S(=O)(=O)N3CCC4(CC3)OCCO4)CC2)cc1OC | 3 | 1 | -10 | 0 | -4 | -3
CCc1nc2ccc(C(=O)NCCc3ccccn3)cn2c1N(C)Cc1ccc(N(C)C)cc1 | . | -1 | . | . | . | .
COc1ccccc1Cn1c(=O)c2ccccc2n2c(SCC(=O)N3CCCCC3)nnc12 | -6 | 2 | -61* | 0 | -4 | -1
CCc1cccc(C)c1NC(=O)CSc1nc2ccncc2[nH]1 | 1 | -1 | 1 | 0 | 2 | -15
NC(=S)NNc1cccc(Cl)c1 | 3 | 1 | 7 | 0 | -3 | -82*
CCOc1ccc(NC(=O)/C(C#N)=C/c2ccc(N3CCCC3)c(C)c2)cc1 | 9 | 9 | -9 | 32* | -23 | -22
CC(C)c1cc(=O)oc2c3c4c(cc12)CCCN4CCC3 | 1 | 10 | -12 | 6 | -5 | -42
CCCCCCCN1C(Nc2ccccc2)=NC[C@@H]1Cc1ccccc1 | 0 | 0 | 12 | 1 | -30 | -109*
CCC(=O)Nc1ccc(NC(=O)CSc2nnnn2-c2ccc(OC)cc2)cc1 | 4 | 0 | -8 | 0 | 0 | 7
C[N+]1=C(/C=C/Nc2ccccc2Cl)C(C)(C)c2ccccc21 | 4 | 4 | 7 | 1 | -80* | -23
CCNCCC(CCC(C)C)c1ccc2c(c1)OCO2 (centres undefined) | 11 | 1 | -3 | 5 | -79* | -99*

Source: PubChem BioAssay (National Center for Advancing Translational Sciences (NCATS))
